Among all 24,000 compounds or so, about 40 (0.2%) were called active.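 Rule for the calls: active = inhibition of disassembly above about 33% (limit read from the data); inconclusive = likely self-fluorescent, control bead median signal at least 40; inactive = the rest.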 The sample as a whole holds a higher share of actives than the screen did.

This assay concerns 26S proteasome (yeast, GFP-tagged, ATP-dependent disassembly). Nature of the assay: blockers of yeast 26S proteasome breakdown – biochemical, bead-based flow cytometry, GFP-tagged proteasome, primary screen (AID 751).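 Note: plate controls were ATP control with full disassembly for no effect and ATP-gamma-S intact proteasomes for full effect; higher percent means more bead fluorescence retained so stronger block of disassembly.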 The settings on record: anti-FLAG beads, active compounds read high, concentration not given here. (In general: A flow cytometer gives signals particle by particle.)
In the case of `CC(C)CNC(=O)c1cc(-c2ccc(Br)cc2)on1`, the inhibition of disassembly is -0.25% (inactive).

In the case of `COc1ccccc1CNC(=O)CCCn1c(=O)c2ccccc2n(CC(=O)NC2CCCC2)c1=O`, the inhibition of disassembly is -1.05% (inactive).

As to `Cc1cc(C(=O)O)c(S(C)(=O)=O)s1`, the inhibition of disassembly is -0.75% (inactive).

With `CCCn1nnc2sc3c(c2c1=O)CCC(C)C3` (centres undefined), the inhibition of disassembly is -0.93% (inactive).

As for `O=C1c2ccncc2C(=O)N1C1CCCCC1`, the inhibition of disassembly was -0.82% (inactive).

As to `CCOC(=O)C1CCN(C(=O)Cc2c(C(=O)O)[nH]c3ccccc23)CC1`, the inhibition of disassembly was 1.78% (inactive).

`CCOCC(=O)Nc1sc2c(c1C(=O)OCC)CCCC2`: the inhibition of disassembly was 1.13% (inactive).

`Cc1ccccc1N1CC(c2nc3ccccc3[nH]2)CC1=O` (centres undefined): the inhibition of disassembly was 2.43% (inactive).

For the compound `CCn1ncc(C2=NOC(C(=O)Nc3ccccc3C(=O)OC)C2)c1C` (centres undefined), the inhibition of disassembly was 0.71% (inactive).

On to `CCCCC(=O)Nc1cc(C)c2c(=O)oc3ccccc3c2n1`, for which the inhibition of disassembly was -3.04% (inactive).

For the compound `CCN(c1ccc2c(c1)OCO2)S(=O)(=O)c1cc(Br)cc2c1N(C(=O)C1CC1)CC2`, the inhibition of disassembly is 28.9% (active).

`Cc1cc(C(=O)NCCCc2ccccc2)no1`: the inhibition of disassembly is 0.81% (inactive).

As for `O=C(CN1C(=O)COc2ccccc21)NCCN1CCc2ccccc2C1`, the inhibition of disassembly was -0.95% (inactive).

Consider `O=C(Nc1c2c(nn1-c1ccc(F)cc1)CS(=O)C2)C12CC3CC(CC(C3)C1)C2` (centres undefined), for which the inhibition of disassembly is -2.52% (inactive).

Consider `CN(C)S(=O)(=O)c1cccc(C(=O)Nc2cccnc2)c1`, for which the inhibition of disassembly is 0.3% (inactive).

`Cc1cc(Nc2ccc(Br)cc2F)n2ncnc2n1`: the inhibition of disassembly was -4.6% (inactive).

With `Cc1nc2ccc(S(=O)(=O)NC(C(=O)N3CCCCCC3)C(C)C)cc2s1` (centres undefined), the inhibition of disassembly was 0% (inactive).

For the compound `COCCCN(C(=O)Cn1ncc2c(=O)oc3ccc(C)cc3c21)C(C)c1ccncc1` (centres undefined), the inhibition of disassembly is -1.07% (inactive).

In the case of `Cc1nnc(SCC(=O)N(C(C)C)C(C)C)nc1C`, the inhibition of disassembly was 0.76% (inactive).

Consider `CCCCOC(=O)Nc1nccs1`, for which the inhibition of disassembly was 0.85% (inactive).

As for `CC(=O)Nc1ccc(NS(=O)(=O)c2cc(C)sc2C)cc1`, the inhibition of disassembly was 1.22% (inactive).

In the case of `CCC(C(=O)Nc1ncccn1)(C(F)(F)F)C(F)(F)F`, the inhibition of disassembly was -0.33% (inactive).

As to `Nc1nc(SCCOc2ccccc2)n[nH]1`, the inhibition of disassembly was 1.41% (inactive).

Consider `Cc1noc(C)c1S(=O)(=O)Nc1ccc(C(=O)O)cc1`, for which the inhibition of disassembly was 1.24% (inactive).

For `CC(NC(=O)CN1CCN(Cc2ccc(Cl)cc2)C1=O)c1ccc2c(c1)OCCO2` (centres undefined), the inhibition of disassembly is 0.26% (inactive).

Take `CC(=O)Nc1cc2ccc(OC(C)=O)cc2oc1=O`: the inhibition of disassembly was 0.02% (inactive).

On to `Cc1oc(-c2ccccc2F)nc1CS(=O)(=O)CC(=O)NCCCN(C)C1CCCCC1`, for which the inhibition of disassembly is -0.8% (inactive).

In the case of `CC(C(=O)N1CCOCC1)N1c2cccc3cccc(c23)S1(=O)=O` (centres undefined), the inhibition of disassembly was -0.85% (inactive).

In the case of `CCN(CC)CCNC(=O)C1c2ccccc2C(=O)N(C)C1c1cn(C)c2ccccc12` (centres undefined), the inhibition of disassembly was -2.19% (inactive).

Regarding `Fc1ccccc1C(c1nnnn1Cc1ccc2c(c1)OCO2)N1CCN(Cc2ccccc2)CC1` (centres undefined), the inhibition of disassembly is -0.69% (inactive).

As to `O=C1CC(c2cccc(F)c2)C2=C(CCCC2=O)N1` (centres undefined), the inhibition of disassembly is -0.41% (inactive).

`COc1ccc(CN(C(=O)c2cccs2)c2nccs2)cc1OC`: the inhibition of disassembly was 0.76% (inactive).

For the compound `CC(C)CNS(=O)(=O)c1ccc(OCC(=O)Nc2ccc3c(c2)OCO3)c(Cl)c1`, the inhibition of disassembly is 0.65% (inactive).

Consider `COC(=O)c1oc2ccc(Br)cc2c1NC(C)=O`, for which the inhibition of disassembly was 0.425% (inactive).

As for `CCOC(=O)Cc1csc(NC(=O)CN(C)S(=O)(=O)c2ccc3c(c2)CCC(=O)N3)n1`, the inhibition of disassembly is 0.365% (inactive).

For the compound `O=S(=O)(NCc1ccccc1Cl)c1cnc[nH]1`, the inhibition of disassembly is 1.99% (inactive).

For `Cc1nn(-c2ccccc2)c2[nH]c(C(F)(F)F)cc(=O)c12`, the inhibition of disassembly is 0.28% (inactive).

As for `CCOc1cc(S(=O)(=O)NCc2ccc3c(c2)OCO3)ccc1F`, the inhibition of disassembly is -0.11% (inactive).

As to `COc1ccccc1NC(=O)CN1CCN(S(=O)(=O)c2ccc(Br)cc2)CC1`, the inhibition of disassembly is -0.52% (inactive).

On to `Cc1cccc2c1N(CC(=O)OC(C)C)C(=O)C2=O`, for which the inhibition of disassembly is 1.8% (inactive).

With `O=C(O)c1ccc(NC(=O)c2cccs2)cc1`, the inhibition of disassembly is -9.2% (inactive).

On to `N#CCCn1ncc2ccccc21`, for which the inhibition of disassembly was -0.94% (inactive).

In the case of `Cc1cccc(NC(=O)CSc2nc3c(c(=O)[nH]2)CCC3)c1C`, the inhibition of disassembly was 0.47% (inactive).

With `C=CCn1c(COc2ccccc2F)nnc1SCC(=O)N1CC(=O)Nc2ccccc21`, the inhibition of disassembly is -0.82% (inactive).

As for `CCc1ccc(NC(=O)CSc2nc3ccccc3c(=O)n2CCN2CCOCC2)cc1`, the inhibition of disassembly was -3.37% (inactive).

As to `CCN(CC)S(=O)(=O)c1ccc(NC(=O)CN(c2cccc(F)c2)S(C)(=O)=O)cc1`, the inhibition of disassembly is 2.21% (inactive).

For the compound `O=C(Cc1nn[nH]n1)NCCC1=CCCCC1`, the inhibition of disassembly was 3.56% (inactive).

Regarding `COCCn1c(CN(Cc2ccccc2)Cc2ccccc2)nc2c1c(=O)n(C)c(=O)n2C`, the inhibition of disassembly was 0.04% (inactive).

For the compound `C#CCN1C(=O)C(O)(CC(=O)c2cc(OC)ccc2OC)c2ccccc21` (centres undefined), the inhibition of disassembly is -0.27% (inactive).

Source of the values: PubChem BioAssay AID751 (NMMLSC, 2007).
